High-throughput results (PubChem)
Most compounds without a hit are left out; they make up all but 22% or so of the library.
Cycloheximide cs – affects cycloheximide protein synthesis inhibition readout, counter-screen; cell reporter, cycloheximide protein synthesis inhibition counterscreen; max response, %; 300,000 tested, 12% active; in the data active = max response mostly above about 13%, no sharp cut-off; inactive = mostly below about 14%; note: read at 38.3 µM for the half of the compounds with a filed dose; 0% is about no effect
LmPK inh – blocks Leishmania mexicana pyruvate kinase activity | 290,000 tested, 0.37% active | Q27686 | Potency, µM (top dose mostly 57.5 µM), for inactives: at the highest dose activity change, negative = inhibition, most hits filed as inhibitors | AID 1721 | purified LmPK, Kinase-Glo ATP luminescence, 1 h; note: potency is the fitted concentration of half-maximal effect; % is set by controls: 0 for no effect and ±100 for the full control effect
Target sequence (Q27686 whole entry, looked up): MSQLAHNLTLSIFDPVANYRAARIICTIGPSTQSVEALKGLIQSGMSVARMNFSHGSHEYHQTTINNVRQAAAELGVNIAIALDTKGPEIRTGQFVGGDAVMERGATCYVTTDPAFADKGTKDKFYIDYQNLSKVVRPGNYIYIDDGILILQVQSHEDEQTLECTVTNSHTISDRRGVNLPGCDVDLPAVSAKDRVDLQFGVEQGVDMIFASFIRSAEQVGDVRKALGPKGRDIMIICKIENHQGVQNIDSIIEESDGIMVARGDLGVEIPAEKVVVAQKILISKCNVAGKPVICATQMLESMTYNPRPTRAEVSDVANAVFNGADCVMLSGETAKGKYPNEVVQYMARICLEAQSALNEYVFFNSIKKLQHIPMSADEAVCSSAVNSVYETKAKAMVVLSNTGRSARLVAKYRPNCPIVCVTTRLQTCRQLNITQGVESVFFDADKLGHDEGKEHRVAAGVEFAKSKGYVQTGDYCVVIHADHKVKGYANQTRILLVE
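Purified LmPK (0.1 nM) with 0.5 mM PEP and 0.1 mM ADP in imidazole buffer pH 7.2 with MgCl2/KCl, 1 h at room temperature. ATP formed was read by luciferase luminescence and normalized to no-enzyme and uninhibited controls.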
Pf growth 96h – P. falciparum growth inhibition at 96 hours; AID 504834; 320,000 tested, 6.9% active; P. falciparum luciferase reporter growth, 96 h; Potency, µM (top dose mostly 28.7 µM), without a hit: at the highest dose activity change, negative = inhibition, actives largely listed as inhibitors; note: potency is the fitted concentration of half-maximal effect; % is set by controls: 0 for no effect and ±100 for the full control effect
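Plates of compound plus infected erythrocytes (2% hematocrit, 0.05% parasitemia final) incubate 96 hours, 37 C, 5% CO2. Detection reagent added; reduced luminescence from the parasites' luciferase reporter flags inhibition.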
Shiga inhibitor – inhibitors of Shiga toxin in Vero cells; 290,000 tested, 9.2% active; Vero cells, Shiga toxin protein synthesis inhibition reporter; inhibition, % at 38.7 µM; in the data active = inhibition mostly above about 28%, no sharp cut-off; inactive = mostly below about 43%; note: 0% is about no effect
Pf growth 48h – P. falciparum growth inhibition at 48 hours (one generation) | P. falciparum luciferase growth in erythrocytes, 48 h | Potency, µM (titrated, usually from 28.7 µM), for the others: top-dose activity change, negative = inhibition, actives largely listed as inhibitors | 310,000 tested, 5.9% active; note: potency is the fitted concentration of half-maximal effect; % is set by controls: 0 for no effect and ±100 for the full control effect
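In quantitative HTS format, infected erythrocytes bearing luciferase-reporter parasites were treated for a single generation at 37 C. Luminescence after adding detection reagent served as the growth measure.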
Starred values were filed as active, the others as inactive; ? = inconclusive; / = not tested or not shown; [ ] = remark or other dose. Unless noted, calls come from the whole dose curve; as a rule, active = well fitted inhibition curve with a large enough effect; inconclusive = small, poorly fitted or top-dose-only effect, or another doubt; inactive = no such curve, though single readings can be large or run the other way.

SMILES | Cycloheximide cs | LmPK inh | Pf growth 96h | Shiga inhibitor | Pf growth 48h
Cc1ccc2nc(/C(C#N)=C/c3cn[nH]c3-c3ccc(F)cc3)[nH]c2c1 | 6.6 | -3.0% | ? | 13.5 | ?
COc1ccc(NC(=O)c2cccs2)c([N+](=O)[O-])c1 | 37.5* | -5.9% | 39.9% | 80.3* | 123.7%
COc1cc(/C=C/C(=O)OCC(=O)N(C)CC(=O)Nc2ccc(F)cc2)ccc1OC(F)F | / | / | -22.0% | / | ?
O=C(Nc1cccc(F)c1)c1ccc2ncsc2c1 | 48.8* | 0.6% | -1.2% | 105.4* | 29.6%
COc1ccc(C(=O)N(C)C2CCCN(Cc3ccccc3F)C2)cc1C (stereo not drawn) | -2.1 | -1.6% | 5.22µM* | 1.3 | ?
CC(C)CCNC(=O)C1CC(=O)N(CCc2ccccc2)C1 (stereo not drawn) | -1.7 | -0.3% | 27.8% | 4.6 | 33.9%
O=C(CC1C(=O)NCCN1Cc1cccc(C(F)(F)F)c1)NC1CCCCCC1 (stereo not drawn) | -1.4 | -13.5% | -6.3% | -32.1 | -7.9%
Cc1cccc(NC(=O)c2cc(NC(=O)c3ccco3)ccc2N2CCCCC2)c1 | -1.4 | -3.1% | ? | -12.4 | 4.65µM*
Cc1cc2c(cc1S(=O)(=O)NCc1ccccc1)OCC(=O)N2 | -3.7 | 2.4% | 18.7% | -7.2 | 21.6%
CCc1ncc(C(=O)c2ccc(OC)cc2)n1C | 14.2* | -3.1% | 160.9% | 8.6 | 24.4%
COC(=O)c1c(C)n(-c2ccccc2)c2ccc(O)cc12 | -2.7 | -19.0% | / | -15.5 | ?
O=C(Cc1ccccc1)Nc1ccc(NC(=O)Cc2ccccc2)c(Cl)c1 | -1.9 | -3.7% | ? | -3.5 | 37.3%
CC(=O)Nc1ccc(C(=O)N/N=C/c2ccncc2)cc1 | 2.0 | 0.4% | ? | -6.5 | -4.4%
COC(=O)c1ccc(CN2C(=O)NC(CC(C)C)C2=O)cc1 (stereo not drawn) | -1.7 | 1.8% | 20.1%[5.75 µM] | -9.6 | -7.1%
Cc1cc2c(cc1C)-c1nnnn1C(C)(C)C2 | 16.7 | -3.0% | -9.4% | 59.0* | 48.7%
CCC(C(=O)c1ccccc1)P(=O)(NN)c1ccccc1 (stereo not drawn) | -0.8 | -0.6% | 42.1% | -10.6 | 7.4%
COc1ccc(NC(=O)CSc2nc(N)c(C(=O)Nc3ccc(N(C)C)cc3)s2)cc1 | 39.7 | 0.7% | / | 123.5* | -17.9%
CCn1c(SCC(=O)Nc2ccccc2Br)nnc1-c1cnccn1 | -0.8 | -1.1% | ? | 0.3 | 2.1%
CC(C)C(=O)N1CCC2(CC1)Oc1ccc(Cl)cc1C(=O)C21CC(c2cccnc2)=NO1 (stereo not drawn) | -6.0 | 5.1% | ? | -4.6 | ?
O=C(NCCS(=O)(=O)N1CCN(c2ccccc2)CC1)c1ccccc1F | / | / | 17.3% | / | 0.2%
CCc1nn(C(C)C(=O)NCc2cccc(Cl)c2)c(=O)c2cc3occc3n12 (stereo not drawn) | 2.0 | 0.0% | -20.7% | 17.5 | 3.5%
O=S(=O)(c1ccc(Cl)cc1)N1CCN(CCc2ccncc2)CC1 | -2.8 | -0.3% | -17.6% | -7.1 | 6.0%
O=c1cc(CN2CCCCCC2)nc2sccn12 | 9.9 | 0.6% | ? | 16.5 | 10.8%
O=C(COC(=O)CCC1CCCC1)Nc1ccc(F)cc1Cl | / | / | 1.0% | / | 14.0%
C/C(=N\NC(=S)NCc1ccccc1)c1ccc(C)o1 | 8.2 | -3.4% | ? | 11.2 | -16.6%
SMILES | Cycloheximide cs | LmPK inh | Pf growth 96h | Shiga inhibitor | Pf growth 48h
Cc1cccc2c(N=O)c(O)n(CCc3ccccc3)c12 | -0.8 | -4.2% | ? | -10.1 | ?
COc1ccccc1C(=O)OCc1nc(N)nc(Nc2ccccc2C)n1 | 36.1* | 1.2% | 59.6% | 43.1 | 47.0%
CCC(=O)Nc1cccc(NC(=S)NC(=O)c2ccc(Cl)cc2)c1 | 22.0* | -4.5% | ? | 24.0 | 114.6%
COc1ccc(Nc2cc(Nc3cc(OC)c(OC)c(OC)c3)ncn2)cc1 | -1.7 | -0.2% | 6.0% | -3.9 | ?
O=C(Nc1cccc(F)c1)N1CCCC(CNS(=O)(=O)Cc2ccccc2)C1 (stereo not drawn) | 5.3 | 0.0% | 5.22µM* | 21.0 | 8.5%
CN(c1ccc(C(=O)N2CCOCC2)cc1[N+](=O)[O-])C1CCCCC1 | 48.3* | 0.6% | 204.9% | 94.5* | 55.4%
CC(C)c1ncc(C(O)c2ccccc2)n1C (stereo not drawn) | -1.2 | 0.6% | 21.6% | 8.0 | 7.7%
O=C(CCc1nc2ccccc2s1)OCc1ccccc1 | -1.5 | -4.8% | -3.8% | 19.9 | -20.7%
C/C(=N\Nc1nc(-c2ccccc2O)nc2ccccc12)c1ccccc1 | 2.3 | -0.8% | ? | 22.6 | 0.522µM*
O=C(NNC(=O)c1cccc2ccccc12)c1ccc2c(c1)OCO2 | 24.1* | 2.1% | 85.5% | 50.0* | 46.8%
CC(C)CN1CCC(=O)N(CCN=[N+]=[N-])CC1 | 8.0 | 11.0% | ? | 3.0 | -26.9%
Cc1nc2ccc(-c3ccccc3)cc2o1 | 53.5* | -5.5% | -23.7% | 62.7 | -0.9%
CC1Cc2ccccc2N1C(=O)CSc1nc2c(c(=O)n(C)c(=O)n2C)n1Cc1ccccc1 (stereo not drawn) | -1.0 | 0.5% | -21.7% | 15.0 | 5.86µM*
N#Cc1ccccc1NC(=O)c1ccc2c(c1)OCCO2 | 31.2* | 0.0% | 7.7% | 99.0* | 156.0%
COC(=O)c1ccc(COc2ccc3c4c(c(=O)oc3c2)CCC4)o1 | 5.1 | -0.6% | 2.1% | -1.7 | 31.5%
COC(=O)C1(Cc2cc(-c3ccc(Cl)cc3)no2)CCN(C(=O)OC(C)(C)C)CC1 | -0.6 | -8.9% | 65.3% | 13.3 | -8.4%
Cc1ccc(-c2c[n+](CC(=O)Nc3nc(-c4ccc(F)cc4)cs3)c3n2CCC3)cc1 | 6.4 | 0.2% | 3.7µM* | -12.6 | ?
CC(C)CC(C(=O)NCC1CCCO1)N(C(=O)Cn1nnc(-c2ccc(F)cc2)n1)c1ccccc1F (stereo not drawn) | -5.4 | 3.5% | 44.4% | -13.9 | ?
COc1ccc(C2NC(=O)C(C#N)=C(S)N2c2ccc(C)cc2)cc1OC (stereo not drawn) | 13.2 | -4.0% | -22.1% | 2.3 | 15.3%
COc1ccc(NC(=O)CN(c2ccc(C)cc2)S(=O)(=O)c2c(C)nn(C)c2C)cc1 | -4.6 | -0.5% | -2.1% | -9.5 | ?
Cc1cc(C)c(S(=O)(=O)c2c(C)cccc2C)c(OCC(C)C)n1 | 6.0 | 1.8% | 11.7µM* | -29.7 | 11.7µM*
CNc1ccc(/C=C(\C#N)c2ccccn2)cc1[N+](=O)[O-] | 45.0* | -7.3% | 187.4% | 68.9* | 222.6%
CNC(=S)NNC(=O)c1ccc(C(C)(C)C)cc1 | 16.9* | 0.8% | 33.2% | 26.3 | ?
Cc1ccc(-n2ncc3c(NNC(=O)c4ccco4)ncnc32)cc1Cl | 56.9* | 2.1% | ? | 84.2 | 25.0%
CN(C)S(=O)(=O)c1ccc(S(=O)(=O)NCc2cccs2)cc1 | -0.9 | -5.6% | ? | -8.5 | 16.6%
SMILES | Cycloheximide cs | LmPK inh | Pf growth 96h | Shiga inhibitor | Pf growth 48h
COc1cc(CC(=O)OCc2cccc([N+](=O)[O-])c2)cc(OC)c1OC | -1.8 | -0.6% | 4.3% | 14.0 | 4.2%
COCCCn1nnnc1SCC(=O)Nc1nc2ccccc2s1 | 10.5 | 1.7% | -25.0% | -3.7 | 8.6%
CC(C)(C)NC(=O)Cn1nnc(-c2cccs2)n1 | 31.2* | 1.1% | -7.3% | 29.8* | 54.2%
Cc1ccc(C(CC(=O)O)NC(=O)c2ccc(S(=O)(=O)N3CC(C)OC(C)C3)cc2)cc1 (stereo not drawn) | / | / | 9.0% | / | -7.7%
C/C(CC(=O)NCc1ccccc1)=N\NC(N)=S | 6.2 | -7.1% | ? | -4.4 | ?
O=C(CNc1cccc(S(=O)(=O)N2CCOCC2)c1)Nc1ccc(C(F)(F)F)cc1 | / | / | 7.38µM* | / | 6.57µM*
O=C(Nc1nnc(SCc2ccc(F)cc2)s1)c1ccc2c(c1)C(=O)N(c1ccccc1Cl)C2=O | 5.8 | 0.1% | -0.5% | -0.1 | 0.0%
